Artemis endo inh – blocks endonuclease activity of human Artemis; 30,000 tested, 0.78% active; inhibition, % at 10 µM; recombinant Artemis, quenched FAM hairpin cleavage fluorescence; Q96SD1; AID 686954;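 active means at 10 µM dose, at least 30% inhibition, measured as corrected fluorescence normalized to stimulator and neutral control wells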
An asterisk follows results filed as active. This is one part of a sample in which hits are shown more often than they occur.

SMILES | Artemis endo inh
CCN(CC)c1ccc(C=Nc2ccc(C#N)cc2)c(O)c1 | 2
CN(C)/C=N/C(=S)Nc1ccc(Br)cc1F | 3
CCOC(=O)N1CCN(C(=O)c2ccc(N3C(=O)c4ccccc4C3=O)cc2)CC1 | -7
COc1cc(C2C(C(C)=O)=C(O)C(=O)N2CCc2ccc(OC)c(OC)c2)ccc1O (stereo not drawn) | 1
COc1ccccc1NC(=O)C(=O)N/N=C(\C)CC(=O)Nc1ccc(OCc2ccccc2)cc1 | 33*
CCS(=O)(=O)NCC(c1cccnc1)N1CCN(c2ccccc2F)CC1 (stereo not drawn) | -8
c1ccc(-c2c(-c3ccccc3)n(Cc3ccco3)c3ncnc(NCCCn4ccnc4)c23)cc1 | 44*
Cc1cc(N2CCN(C(=O)OC(C)(C)C)CC2)n2ncnc2n1 | 3
CCCCNc1nc2ccccc2[nH]1 | 1
COc1cccc(-n2c(SCC(=O)N3c4ccccc4CC3C)nnc2-c2ccco2)c1 (stereo not drawn) | 17
Cc1ccccc1-c1coc2cc(O)ccc2c1=O | 8
O=C(Nc1ccc(-c2noc(CCc3ccccc3)n2)cc1)c1cccnc1 | -2
CCCCOc1[nH]c2nc(-c3ccco3)n(Cc3ccco3)c(=N)c2c1C#N | 16
CC1CC(C)CN(Cc2nc(N)nc(Nc3ccccc3)n2)C1 (stereo not drawn) | -3
O=C(c1ccco1)N1CCN(C(=O)c2cc(-c3ccncc3)nc3ccc(Br)cc23)CC1 | 11
CCn1c(=O)c(C(=O)Nn2c(C)nc3ccccc3c2=O)c(O)c2ccccc21 | 12
CCCCSc1nc(C)cc(C)c1S(=O)(=O)c1ccccc1C | 7
CCC(=O)Nc1ccc(C(=O)Nc2ccc3c(c2)OCO3)cc1 | 36*
CC(C)NC(=O)/C(=C/c1ccco1)c1ccccc1 | -7
COc1ccc(-c2nn(-c3ccccc3)cc2C(=O)Nc2nccs2)cc1 | 47*
COC(=O)c1ccccc1NC(=O)CSc1nnc(CNS(=O)(=O)c2ccc(C)cc2)n1C | -2
CCOC(=O)c1nnn(-c2nonc2N)c1-c1ccc(OC)cc1 | -5
CCN(CC)S(=O)(=O)c1ccc(N2CCN(S(=O)(=O)c3ccc4c(c3)OCCO4)CC2)nc1 | 10
Cc1nc(NC(=O)c2cc3c(C)nn(-c4ccccc4)c3s2)sc1C(=O)Nc1ccccc1 | 83*

Screening results as filed in PubChem BioAssay.
